# Assay results from article PMC7862700, “An all-to-all approach to the identification of sequence-specific readers for epigenetic DNA modifications on cytosine”.
# Columns and labels:
# Test in all cases: DAPPL (digital affinity profiling via proximity ligation, sequencing); 10 mM Tris-HCl pH 7.5, 50 mM NaCl, 1 mM DTT, 4% glycerol, room temperature, 30 min; GST-TFs on glutathione beads, 16-mer random dsDNA library, 0.1% formaldehyde crosslink after washing; high values mean tight binding
# Details in all cases: protein: recombinant; tags: N-terminal GST; dsDNA, one strand shown
# FLI1 = target: T1, FLI1 (Homo sapiens, UniProt Q01543 1-452)
# T1 sequence: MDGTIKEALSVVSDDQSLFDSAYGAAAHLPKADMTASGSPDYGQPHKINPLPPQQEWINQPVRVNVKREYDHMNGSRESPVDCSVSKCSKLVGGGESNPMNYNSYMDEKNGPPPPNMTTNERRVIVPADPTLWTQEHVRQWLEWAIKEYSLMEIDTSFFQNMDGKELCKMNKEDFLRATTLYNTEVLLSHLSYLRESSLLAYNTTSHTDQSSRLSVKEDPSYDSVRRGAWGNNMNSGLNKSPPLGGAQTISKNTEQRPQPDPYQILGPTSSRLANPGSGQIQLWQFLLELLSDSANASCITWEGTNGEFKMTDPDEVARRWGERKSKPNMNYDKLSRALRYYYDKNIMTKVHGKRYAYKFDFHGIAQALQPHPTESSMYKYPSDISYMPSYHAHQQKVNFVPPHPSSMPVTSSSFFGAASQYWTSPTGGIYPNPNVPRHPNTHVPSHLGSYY
# Method in brief: (§1)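 After expression in yeast as GST fusions, human transcription factors were bound to glutathione beads, DNA-barcoded and mixed with a tag-only sample. The pools were incubated with 200 nmole of a 16-mer random double-stranded DNA library in Tris/NaCl/DTT/glycerol buffer (30 min, room temperature), washed and crosslinked with 0.1% formaldehyde. Proximity ligation with BsaI/T4 ligase ran for 1 h at 37 °C, before PCR amplification and sequencing on an Illumina NextSeq500. Binding signal is a hexamer's read frequency for a factor divided by its frequency for the tag-only sample.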
# ELK1 = target: T2, ELK1 (Homo sapiens, UniProt P19419 1-428)
# T2 sequence: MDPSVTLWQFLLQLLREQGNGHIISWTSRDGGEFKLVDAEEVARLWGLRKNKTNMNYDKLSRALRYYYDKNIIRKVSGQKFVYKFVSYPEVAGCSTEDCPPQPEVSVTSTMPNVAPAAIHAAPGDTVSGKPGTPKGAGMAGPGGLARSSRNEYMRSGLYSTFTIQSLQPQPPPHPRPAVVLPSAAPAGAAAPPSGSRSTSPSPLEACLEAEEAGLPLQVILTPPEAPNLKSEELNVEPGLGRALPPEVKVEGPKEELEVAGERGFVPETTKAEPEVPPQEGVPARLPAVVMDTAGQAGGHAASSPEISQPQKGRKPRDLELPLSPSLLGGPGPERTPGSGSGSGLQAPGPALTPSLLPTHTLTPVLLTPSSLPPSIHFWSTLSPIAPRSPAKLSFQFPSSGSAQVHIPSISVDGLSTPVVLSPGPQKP
# Method in brief: as §1
# GABPA = target: T3, GABPA (Homo sapiens, UniProt Q06546 1-454)
# T3 sequence: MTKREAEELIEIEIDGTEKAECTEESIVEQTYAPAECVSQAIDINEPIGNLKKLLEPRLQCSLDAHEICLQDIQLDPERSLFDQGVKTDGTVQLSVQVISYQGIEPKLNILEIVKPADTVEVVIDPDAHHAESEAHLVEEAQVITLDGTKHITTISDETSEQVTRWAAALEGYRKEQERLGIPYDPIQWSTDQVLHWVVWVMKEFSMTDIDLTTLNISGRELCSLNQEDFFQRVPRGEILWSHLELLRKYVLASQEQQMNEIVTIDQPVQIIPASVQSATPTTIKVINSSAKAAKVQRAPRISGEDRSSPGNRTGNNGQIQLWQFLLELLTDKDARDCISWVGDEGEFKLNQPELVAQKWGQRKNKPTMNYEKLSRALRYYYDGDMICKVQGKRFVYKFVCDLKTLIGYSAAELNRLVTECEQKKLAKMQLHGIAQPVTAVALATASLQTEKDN
# Method in brief: as §1
# ERG = target: T4, ERG (Homo sapiens, UniProt P11308 1-479)
# T4 sequence: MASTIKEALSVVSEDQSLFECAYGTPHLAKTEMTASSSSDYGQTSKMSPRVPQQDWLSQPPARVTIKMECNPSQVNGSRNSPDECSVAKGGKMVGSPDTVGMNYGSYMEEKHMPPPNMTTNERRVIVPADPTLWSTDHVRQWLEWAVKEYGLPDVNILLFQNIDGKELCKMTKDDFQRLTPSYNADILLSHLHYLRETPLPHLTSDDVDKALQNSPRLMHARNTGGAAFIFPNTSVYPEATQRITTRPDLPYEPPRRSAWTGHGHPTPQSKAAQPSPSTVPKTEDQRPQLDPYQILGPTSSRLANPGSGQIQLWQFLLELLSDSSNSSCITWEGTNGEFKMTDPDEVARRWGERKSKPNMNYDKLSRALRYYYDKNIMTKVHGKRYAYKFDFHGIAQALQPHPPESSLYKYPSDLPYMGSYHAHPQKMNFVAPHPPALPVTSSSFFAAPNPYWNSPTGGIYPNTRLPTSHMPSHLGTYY
# Method in brief: as §1
# ELF1 = ELF1 (Homo sapiens, UniProt P32519 1-619)
# Chain of ELF1 (P32519 whole entry): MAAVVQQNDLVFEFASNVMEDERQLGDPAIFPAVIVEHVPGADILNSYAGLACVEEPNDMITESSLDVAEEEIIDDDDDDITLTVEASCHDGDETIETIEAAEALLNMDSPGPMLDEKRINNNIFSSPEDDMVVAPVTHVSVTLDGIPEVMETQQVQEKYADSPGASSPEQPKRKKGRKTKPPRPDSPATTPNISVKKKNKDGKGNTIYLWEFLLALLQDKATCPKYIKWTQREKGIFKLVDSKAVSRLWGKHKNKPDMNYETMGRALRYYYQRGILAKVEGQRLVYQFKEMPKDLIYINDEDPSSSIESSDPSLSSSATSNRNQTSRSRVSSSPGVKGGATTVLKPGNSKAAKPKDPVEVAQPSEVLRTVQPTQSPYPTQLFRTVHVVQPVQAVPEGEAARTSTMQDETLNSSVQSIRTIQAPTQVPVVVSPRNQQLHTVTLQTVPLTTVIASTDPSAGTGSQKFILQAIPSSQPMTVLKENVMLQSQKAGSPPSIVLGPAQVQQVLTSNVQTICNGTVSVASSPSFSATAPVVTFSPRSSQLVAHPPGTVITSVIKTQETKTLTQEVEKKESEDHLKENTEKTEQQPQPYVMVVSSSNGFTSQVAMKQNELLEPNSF
# Method in brief: as §1
# EHF = target: T5, EHF (Homo sapiens, UniProt Q9NZC4 1-300)
# T5 sequence: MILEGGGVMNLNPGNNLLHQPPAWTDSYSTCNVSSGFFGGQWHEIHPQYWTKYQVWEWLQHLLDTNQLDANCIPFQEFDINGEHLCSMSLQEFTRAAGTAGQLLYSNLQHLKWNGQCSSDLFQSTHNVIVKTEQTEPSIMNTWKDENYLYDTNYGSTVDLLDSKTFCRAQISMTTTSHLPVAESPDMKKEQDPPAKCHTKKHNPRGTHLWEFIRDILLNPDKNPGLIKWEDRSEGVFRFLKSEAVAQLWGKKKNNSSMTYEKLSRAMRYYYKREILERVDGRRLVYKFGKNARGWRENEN
# Method in brief: as §1
# SPI1 = SPI1 (Homo sapiens, UniProt P17947 1-270)
# Method in brief: as §1
# SPIB = SPIB (Homo sapiens, UniProt Q01892 1-262)
# Chain of SPIB (Q01892 whole entry): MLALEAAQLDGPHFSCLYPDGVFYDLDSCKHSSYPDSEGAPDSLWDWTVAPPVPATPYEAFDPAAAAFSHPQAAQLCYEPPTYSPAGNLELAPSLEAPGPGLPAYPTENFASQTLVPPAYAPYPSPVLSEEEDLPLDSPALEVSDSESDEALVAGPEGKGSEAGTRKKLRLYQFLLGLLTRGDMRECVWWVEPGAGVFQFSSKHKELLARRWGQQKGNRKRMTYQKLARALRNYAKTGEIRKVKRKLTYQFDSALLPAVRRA
# Method in brief: as §1
# ELK3 = target: T6, ELK3 (Homo sapiens, UniProt P41970 1-407)
# T6 sequence: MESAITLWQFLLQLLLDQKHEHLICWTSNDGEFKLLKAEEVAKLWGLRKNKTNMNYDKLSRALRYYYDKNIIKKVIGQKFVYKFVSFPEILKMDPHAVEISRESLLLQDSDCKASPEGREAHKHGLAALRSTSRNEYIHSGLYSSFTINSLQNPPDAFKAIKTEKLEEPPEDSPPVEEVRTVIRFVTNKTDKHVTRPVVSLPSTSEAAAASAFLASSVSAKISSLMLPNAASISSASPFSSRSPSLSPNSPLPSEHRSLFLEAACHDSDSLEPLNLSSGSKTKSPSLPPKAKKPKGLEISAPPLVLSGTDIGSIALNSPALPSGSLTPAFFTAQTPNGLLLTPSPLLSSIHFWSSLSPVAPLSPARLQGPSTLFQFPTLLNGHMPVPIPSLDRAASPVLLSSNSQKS
# Method in brief: as §1
sequence,measurement,setting,value
ACACTA,binding signal,FLI1,"1.11 fold enrichment (6-mer frequency, TF over GST control)"
same,binding signal,ELK1,"1.17 fold enrichment (6-mer frequency, TF over GST control)"
same,binding signal,GABPA,"1.13 fold enrichment (6-mer frequency, TF over GST control)"
same,binding signal,ERG,"1.12 fold enrichment (6-mer frequency, TF over GST control)"
same,binding signal,ELF1,"1.19 fold enrichment (6-mer frequency, TF over GST control)"
same,binding signal,EHF,"1.15 fold enrichment (6-mer frequency, TF over GST control)"
same,binding signal,SPI1,"1.11 fold enrichment (6-mer frequency, TF over GST control)"
same,binding signal,SPIB,"1.09 fold enrichment (6-mer frequency, TF over GST control)"
same,binding signal,ELK3,"1.1 fold enrichment (6-mer frequency, TF over GST control)"
